Experimental data reported in PubChem BioAssay (EPA / NIEHS).
Results filed as inconclusive are left out. Where a structure was tested more than once in an assay, its records may differ in their call. Activity calls are given as the source filed them. How the source made its calls: active means hit-call score of the fitted dose curve at least 0.9, where 1 is the maximum; inconclusive means response in the unintended direction; inactive means score below 0.9.

Key:
[1] = biological target: rat Androgen Receptor (AR), Ar (gene 24208) (UniProt P15207); test: NVS_NR_rAR: NovaScreen (NVS) Nuclear Receptor Binding Assay for rat Androgen Receptor (AR) (AID 2283366)
Procedure, shortened: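 Actives from a duplicate single-concentration (25 uM) primary run went on to concentration series. Displacement of radioligand was counted by filtration and scintillation, 18 h post-dose, using prostate extracts from testosterone-pretreated rats, with DMSO as baseline.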

[2] = biological target: Nuclear receptor subfamily 1 group I member 2 (Homo sapiens) (UniProt O75469); test: NVS_NR_hPXR: NovaScreen (NVS) Nuclear Receptor Binding Assay for human Pregnane X Receptor (PXR) (AID 2283365);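 further: a drop in FRET signal versus DMSO baseline means the compound binds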
Procedure, shortened: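 Cell-free TR-FRET binding assay with extracted human PXR protein, read 2 h after dosing. Primary screen run in duplicate at 25 uM, actives followed in concentration series; loss of signal fitted against DMSO baseline.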

[3] = biological target: Peroxisome proliferator-activated receptor gamma (Homo sapiens) (UniProt P37231); test: NVS_NR_hPPARg: NovaScreen (NVS) Nuclear Receptor Binding Assay for human Peroxisome Proliferator-activated Receptor gamma (PPARg) (AID 2283370)
Procedure, shortened: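 Cell-free fluorescence polarization binding to human PPARg protein, read 2 h after dosing. Primary screen in duplicate at 25 uM, actives followed in concentration series; loss of signal relative to DMSO scored.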

PGR (gene 5241) = PGR (gene 5241) (UniProt P06401); test: NVS_NR_hPR: NovaScreen (NVS) Nuclear Receptor Binding Assay for human Progestron Receptor (PR) (AID 2283360);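 further: active means loss of bound radioligand signal versus DMSO baseline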
Procedure, shortened: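 Competitive displacement of a labelled radioligand from T47D-derived receptor protein is measured in a cell-free format. Initial testing uses 25 uM in duplicate, with positive and negative controls on every plate.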

[4] = system: guinea pig Dopamine Transporter (DAT), gene 100714898; test: NVS_TR_gDAT: NovaScreen (NVS) Transporter Assay for guinea pig Dopamine Transporter (DAT) (AID 2283369);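 further: active compounds lower bound radioligand signal relative to DMSO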
Procedure, shortened: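 Guinea pig striatal membranes, cell-free radioligand binding with filter-based scintillation counting, read 2 h after dosing. Loss of signal versus DMSO baseline; single-concentration primary (25 uM) then concentration-response up to 50 uM.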

[5] = biological target: human Dopamine Transporter (DAT), SLC6A3 (gene 6531) (UniProt Q01959); test: NVS_TR_hDAT: NovaScreen (NVS) Transporter Assay for human Dopamine Transporter (DAT) (AID 2283374);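 further: activity means loss of bound radioligand signal relative to DMSO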
Procedure, shortened: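 Extracted human SLC6A3 protein incubated 1 h with radioligand and test chemical; bound fraction separated on filters and counted. Single 25 uM duplicate screen preceded concentration-response follow-up; positive and negative controls on every plate.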

[6] = biological target: Retinoic acid receptor alpha (Homo sapiens) (UniProt P10276); test: NVS_NR_hRARa_Agonist: NovaScreen (NVS) Nuclear Receptor Binding Assay for human Retinoic Acid Alpha Receptor Agonism (RAR) (AID 2283361)
Procedure, shortened: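 Compounds screened at 25 uM, duplicate, then in concentration series if active. Detection: TR-FRET gain of signal versus DMSO after 2 h with cell-free extracted RARα.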

[7] = biological target: Glucocorticoid receptor (Homo sapiens) (UniProt P04150); test: NVS_NR_hGR: NovaScreen (NVS) Nuclear Receptor Binding Assay for human Glucocorticoid Receptor (GR) (AID 2283363)
Procedure, shortened: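 Single-readout cell-free binding: radioligand plus extracted receptor, 16-hour dosing, filter radiodetection; 25 uM duplicate primary, concentration series secondary.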

[8] = biological target: human Thyroid Receptor Alpha (TRa), THRA (gene 7067) (UniProt P10827); test: NVS_NR_hTRa_Antagonist: NovaScreen (NVS) Nuclear Receptor Binding Assay for human Thyroid Receptor Alpha Antagonism (TRa) (AID 2283362)
Procedure, shortened: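 Cell-free AlphaLISA chemiluminescent binding read 1 h after dosing, antagonist mode; signal loss versus DMSO baseline. Primary screen in duplicate at 25 uM, then concentration series for actives.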

[9] = biological target: guinea pig Sigma Receptor, Non-selective Binding, SIGMAR1 (gene 100135589) (UniProt Q60492); test: NVS_OR_gSIGMA_NonSelective: NovaScreen (NVS) Nuclear Receptor Binding Assay for guinea pig Sigma Receptor, Non-selective Binding (AID 2283367)
Description: NVS_OR_gSIGMA_NonSelective is a biochemical, single-readout assay that uses extracted gene-proteins from Guinea pig brain membranes in a tissue-based cell-free assay. Measurements were taken 1 hour after chemical dosing in a 48-well plate.NVS_OR_gSIGMA_NonSelective is one of one assay component(s) measured or calculated from the NVS_OR_gSIGMA_NonSelective assay. It is designed to make measurements of radioligand binding, a form of binding reporter, as detected with scintillation counting signals by Filter-based radiodetection technology.Data from the assay component NVS_OR_gSIGMA_NonSelective was analyzed into 1 assay endpoint. This assay endpoint, NVS_OR_gSIGMA_NonSelective, was analyzed in the positive analysis fitting direction relative to DMSO as the negative control and baseline of activity. Using a type of binding reporter, loss-of-signal activity can be used to understand changes in the binding as they relate to the gene Sigmar1. Furthermore, this assay endpoint can be referred to as a primary readout, because the performed assay has only produced 1 assay endpoint. To generalize the intended target to other relatable targets, this assay endpoint is annotated to the misc protein intended target family, where the subfamily is chaperone. […]

human Dopamine Transporter (DAT), SLC6A3 (gene 6531), sequence (Q01959 whole entry, looked up): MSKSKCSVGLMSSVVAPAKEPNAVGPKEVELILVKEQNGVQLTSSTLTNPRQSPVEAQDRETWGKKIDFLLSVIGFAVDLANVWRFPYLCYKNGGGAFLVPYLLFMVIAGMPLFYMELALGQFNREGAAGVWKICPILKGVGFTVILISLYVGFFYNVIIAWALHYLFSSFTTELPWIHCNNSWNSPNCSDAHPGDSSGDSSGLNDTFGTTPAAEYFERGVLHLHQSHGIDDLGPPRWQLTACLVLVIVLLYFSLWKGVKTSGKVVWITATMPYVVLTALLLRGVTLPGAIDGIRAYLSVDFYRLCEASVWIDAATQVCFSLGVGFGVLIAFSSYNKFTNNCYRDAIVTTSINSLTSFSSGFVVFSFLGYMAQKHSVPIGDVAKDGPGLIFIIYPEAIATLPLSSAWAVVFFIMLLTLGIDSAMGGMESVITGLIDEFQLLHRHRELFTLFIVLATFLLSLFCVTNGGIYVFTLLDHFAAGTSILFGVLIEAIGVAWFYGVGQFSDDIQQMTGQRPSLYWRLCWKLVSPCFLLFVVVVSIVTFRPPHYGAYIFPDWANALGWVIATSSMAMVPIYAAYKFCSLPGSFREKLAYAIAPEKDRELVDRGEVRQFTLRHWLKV
Glucocorticoid receptor (Homo sapiens), sequence (P04150 whole entry, looked up): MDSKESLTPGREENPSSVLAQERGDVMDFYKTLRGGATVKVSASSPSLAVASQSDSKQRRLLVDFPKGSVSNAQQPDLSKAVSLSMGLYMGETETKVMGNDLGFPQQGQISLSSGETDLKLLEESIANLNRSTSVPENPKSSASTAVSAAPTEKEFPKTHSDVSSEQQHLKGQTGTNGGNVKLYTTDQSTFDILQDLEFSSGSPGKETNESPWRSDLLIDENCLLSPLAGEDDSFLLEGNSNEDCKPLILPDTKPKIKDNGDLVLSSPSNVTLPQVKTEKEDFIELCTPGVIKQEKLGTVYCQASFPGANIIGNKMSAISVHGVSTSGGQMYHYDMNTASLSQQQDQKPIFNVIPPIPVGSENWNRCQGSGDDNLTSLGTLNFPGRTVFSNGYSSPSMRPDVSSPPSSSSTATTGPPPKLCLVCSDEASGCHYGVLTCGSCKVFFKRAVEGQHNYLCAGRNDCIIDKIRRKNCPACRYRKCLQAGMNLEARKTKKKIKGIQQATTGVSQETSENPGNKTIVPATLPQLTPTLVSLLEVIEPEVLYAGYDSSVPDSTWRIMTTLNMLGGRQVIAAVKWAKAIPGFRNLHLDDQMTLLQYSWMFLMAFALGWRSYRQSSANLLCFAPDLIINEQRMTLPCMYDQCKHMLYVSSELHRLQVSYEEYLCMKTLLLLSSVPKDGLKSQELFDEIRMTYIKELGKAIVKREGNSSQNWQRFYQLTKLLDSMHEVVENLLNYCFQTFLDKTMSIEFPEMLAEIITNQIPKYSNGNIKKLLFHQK
Peroxisome proliferator-activated receptor gamma (Homo sapiens), sequence (P37231 whole entry, looked up): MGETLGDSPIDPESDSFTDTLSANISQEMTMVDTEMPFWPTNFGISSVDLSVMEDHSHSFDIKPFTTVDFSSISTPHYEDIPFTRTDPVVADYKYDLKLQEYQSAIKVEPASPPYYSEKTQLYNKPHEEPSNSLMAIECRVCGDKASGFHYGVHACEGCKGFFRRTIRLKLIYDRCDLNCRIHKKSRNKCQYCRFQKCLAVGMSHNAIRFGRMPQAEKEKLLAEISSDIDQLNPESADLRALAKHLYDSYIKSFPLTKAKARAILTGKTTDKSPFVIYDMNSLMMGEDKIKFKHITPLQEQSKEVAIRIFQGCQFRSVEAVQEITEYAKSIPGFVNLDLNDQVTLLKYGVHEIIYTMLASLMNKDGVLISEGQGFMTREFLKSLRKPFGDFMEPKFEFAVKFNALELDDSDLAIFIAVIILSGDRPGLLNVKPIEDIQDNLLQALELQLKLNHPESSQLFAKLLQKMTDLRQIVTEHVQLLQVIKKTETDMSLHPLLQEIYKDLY
Retinoic acid receptor alpha (Homo sapiens), sequence (P10276 whole entry, looked up): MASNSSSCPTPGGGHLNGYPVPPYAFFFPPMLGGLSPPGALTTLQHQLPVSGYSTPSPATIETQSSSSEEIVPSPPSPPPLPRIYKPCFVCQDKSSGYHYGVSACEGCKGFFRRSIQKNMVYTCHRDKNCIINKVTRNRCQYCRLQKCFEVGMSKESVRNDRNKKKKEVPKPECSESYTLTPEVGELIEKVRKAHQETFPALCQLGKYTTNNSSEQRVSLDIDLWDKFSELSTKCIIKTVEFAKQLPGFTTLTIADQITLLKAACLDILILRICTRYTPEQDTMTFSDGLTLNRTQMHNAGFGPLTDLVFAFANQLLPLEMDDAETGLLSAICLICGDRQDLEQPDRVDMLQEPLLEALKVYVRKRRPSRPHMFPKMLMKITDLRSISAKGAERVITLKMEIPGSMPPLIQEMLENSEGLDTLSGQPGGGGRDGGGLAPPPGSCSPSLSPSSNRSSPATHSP
PGR (gene 5241), sequence (P06401 whole entry, looked up): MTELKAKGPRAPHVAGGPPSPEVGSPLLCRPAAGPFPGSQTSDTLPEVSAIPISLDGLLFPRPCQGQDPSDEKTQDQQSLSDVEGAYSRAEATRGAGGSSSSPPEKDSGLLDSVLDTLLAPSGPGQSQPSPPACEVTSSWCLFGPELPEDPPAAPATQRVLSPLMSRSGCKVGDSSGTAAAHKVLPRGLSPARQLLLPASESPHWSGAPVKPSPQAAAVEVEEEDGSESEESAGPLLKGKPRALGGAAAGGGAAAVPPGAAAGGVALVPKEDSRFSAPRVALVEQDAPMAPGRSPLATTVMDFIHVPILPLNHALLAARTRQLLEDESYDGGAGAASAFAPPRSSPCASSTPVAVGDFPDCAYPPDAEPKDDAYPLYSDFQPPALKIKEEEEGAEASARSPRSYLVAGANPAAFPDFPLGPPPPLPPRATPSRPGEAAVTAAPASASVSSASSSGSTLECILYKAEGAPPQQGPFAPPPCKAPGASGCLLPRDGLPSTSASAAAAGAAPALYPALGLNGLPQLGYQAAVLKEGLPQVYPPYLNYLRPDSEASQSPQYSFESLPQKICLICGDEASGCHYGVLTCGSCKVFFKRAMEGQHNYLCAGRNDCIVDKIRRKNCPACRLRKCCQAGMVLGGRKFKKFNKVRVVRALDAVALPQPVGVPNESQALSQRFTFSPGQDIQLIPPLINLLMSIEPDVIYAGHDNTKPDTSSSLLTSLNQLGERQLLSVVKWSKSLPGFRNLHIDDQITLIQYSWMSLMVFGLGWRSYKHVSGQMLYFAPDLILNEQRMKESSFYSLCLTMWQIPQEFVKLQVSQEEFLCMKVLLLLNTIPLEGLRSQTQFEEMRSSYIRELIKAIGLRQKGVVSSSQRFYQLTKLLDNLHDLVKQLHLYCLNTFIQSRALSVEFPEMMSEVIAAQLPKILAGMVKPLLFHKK
Nuclear receptor subfamily 1 group I member 2 (Homo sapiens), sequence (O75469 whole entry, looked up): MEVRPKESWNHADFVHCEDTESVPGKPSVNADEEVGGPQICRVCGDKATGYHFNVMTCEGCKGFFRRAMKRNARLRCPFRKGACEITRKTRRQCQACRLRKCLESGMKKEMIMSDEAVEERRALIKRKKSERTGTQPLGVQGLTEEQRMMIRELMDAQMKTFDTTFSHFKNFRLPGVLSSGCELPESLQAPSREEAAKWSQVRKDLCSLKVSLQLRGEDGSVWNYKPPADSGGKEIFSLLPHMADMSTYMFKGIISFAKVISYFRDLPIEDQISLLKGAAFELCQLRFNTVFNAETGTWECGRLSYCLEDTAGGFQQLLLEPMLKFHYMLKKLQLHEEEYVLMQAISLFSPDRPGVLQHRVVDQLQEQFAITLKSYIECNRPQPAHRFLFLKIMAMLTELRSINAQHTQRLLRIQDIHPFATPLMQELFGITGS
rat Androgen Receptor (AR), Ar (gene 24208), sequence (P15207 whole entry, looked up): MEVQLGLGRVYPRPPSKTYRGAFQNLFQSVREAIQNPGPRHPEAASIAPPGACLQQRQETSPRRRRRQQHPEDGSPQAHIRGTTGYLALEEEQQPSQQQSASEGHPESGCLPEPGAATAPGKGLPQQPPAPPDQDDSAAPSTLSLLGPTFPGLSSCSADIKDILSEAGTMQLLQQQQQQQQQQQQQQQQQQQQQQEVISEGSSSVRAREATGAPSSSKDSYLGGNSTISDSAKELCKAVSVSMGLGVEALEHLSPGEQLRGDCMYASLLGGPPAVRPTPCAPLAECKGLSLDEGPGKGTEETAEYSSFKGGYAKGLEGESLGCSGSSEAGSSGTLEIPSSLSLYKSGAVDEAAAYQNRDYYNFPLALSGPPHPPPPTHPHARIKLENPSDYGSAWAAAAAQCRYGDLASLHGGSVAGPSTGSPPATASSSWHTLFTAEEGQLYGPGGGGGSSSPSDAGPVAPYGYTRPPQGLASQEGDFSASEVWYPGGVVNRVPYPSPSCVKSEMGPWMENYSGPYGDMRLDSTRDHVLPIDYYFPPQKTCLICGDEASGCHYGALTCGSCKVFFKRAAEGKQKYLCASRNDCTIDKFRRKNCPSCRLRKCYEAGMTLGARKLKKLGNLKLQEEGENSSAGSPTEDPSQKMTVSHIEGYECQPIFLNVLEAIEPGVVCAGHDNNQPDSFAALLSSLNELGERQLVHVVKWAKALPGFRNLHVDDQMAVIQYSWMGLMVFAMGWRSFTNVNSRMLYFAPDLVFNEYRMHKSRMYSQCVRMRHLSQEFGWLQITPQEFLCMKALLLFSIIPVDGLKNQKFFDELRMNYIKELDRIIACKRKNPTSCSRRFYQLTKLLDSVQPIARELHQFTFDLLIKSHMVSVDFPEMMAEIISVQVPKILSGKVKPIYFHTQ
guinea pig Sigma Receptor, Non-selective Binding, SIGMAR1 (gene 100135589), sequence (Q60492 whole entry, looked up): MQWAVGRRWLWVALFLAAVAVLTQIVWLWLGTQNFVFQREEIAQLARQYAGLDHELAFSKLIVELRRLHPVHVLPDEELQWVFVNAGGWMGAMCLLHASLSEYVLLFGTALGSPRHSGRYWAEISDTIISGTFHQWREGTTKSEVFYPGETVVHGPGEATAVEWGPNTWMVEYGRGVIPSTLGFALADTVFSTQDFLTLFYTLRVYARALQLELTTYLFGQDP

Q: How did the outcome [1] turn out when C#CC(O)CCC (stereo not drawn) was run?
A: inactive

Q: With CCc1cc(Cc2cc(CC)c(N)c(CC)c2)cc(CC)c1N as the molecule, how does the outcome [2] read?
A: inactive

Q: What about the AC50 [3] of the same molecule?
A: 14.2 µM (active)

Q: What about the outcome [3] of the same molecule?
A: inactive

Q: C[C@]12CC[C@H]3C(=CCc4cc(O)ccc43)[C@@H]1CCC2=O was tested. Which AC50 (PGR (gene 5241)) did it give?
A: 46.7 µM (active)

Q: And the AC50 [4]?
A: 1.16 µM (active)

Q: What about the AC50 [5] of the same molecule?
A: 4.59 µM (active)

Q: CCCCCCCCCCCCC[N+](C)(C)Cc1ccccc1 was tested. Which AC50 [6] did it give?
A: 13.4 µM (active)

Q: What about the outcome [7] of the same molecule?
A: inactive

Q: What about the AC50 [2] of the same molecule?
A: 3.9 µM (active)

Q: What about the outcome [3] of the same molecule?
A: inactive

Q: What does the source list for CCCCCCCCCCCCCC[P+](CCCC)(CCCC)CCCC?
A: AC50 [6]: 3.23 µM (active); AC50 [2]: 0.0885 µM (active); AC50 [1]: 3.82 µM (active)

Q: Which outcome [2] does the source give for CCOC(OCC)OCC here?
A: inactive

Q: What about the outcome [3] of the same molecule?
A: inactive

Q: For CC(C)(C)c1cc(Cc2cc(C(C)(C)C)c(O)c(C(C)(C)C)c2)cc(C(C)(C)C)c1O, which outcome [2] is on record?
A: inactive

Q: And the outcome [3]?
A: inactive

Q: With Cc1cnccn1 as the molecule, how does the outcome (PGR (gene 5241)) read?
A: inactive

Q: Which AC50 [6] does the source give for CCN=c1cc2oc3cc(NCC)c(C)cc3c(-c3ccccc3C(=O)OCC)c-2cc1C here?
A: 18.1 µM (active)

Q: And the AC50 [8]?
A: 38.3 µM (active)

Q: What about the AC50 [7] of the same molecule?
A: 9.39 µM (active)

Q: What about the AC50 [1] of the same molecule?
A: 6.57 µM (active)

Q: Which outcome [3] does the source give for CCCCCCCCn1sc(Cl)c(Cl)c1=O here?
A: inactive

Q: For CCN(CC)c1ccc(C=O)cc1, which AC50 (PGR (gene 5241)) is on record?
A: 41.5 µM (active)

Q: Which outcome (PGR (gene 5241)) does the source give for O=C=Nc1cccc2c(N=C=O)cccc12 here?
A: inactive

Q: For CCN(CC)c1ccc(C=O)c(O)c1, which AC50 (PGR (gene 5241)) is on record?
A: 41.7 µM (active)

Q: And the AC50 [1]?
A: 25 µM (active)

Q: And the AC50 [4]?
A: 15 µM (active)

Q: Which AC50 [4] does the source give for Cc1ccc(S(=O)(=O)C(I)I)cc1 here?
A: 15.6 µM (active)

Q: How did the outcome [3] turn out when Cc1ccc([N+](=O)[O-])c(C)c1 was run?
A: inactive

Q: How did the outcome [1] turn out when O=C1c2ccccc2C(=O)c2c(Cl)cccc21 was run?
A: inactive

Q: How did the outcome [2] turn out when N#Cc1ccccc1O was run?
A: inactive

Q: CCN=C1C=CC(=C(c2ccc(N(CC)CC)cc2)c2ccc(N(CC)CC)cc2)c2ccccc21 was tested. Which AC50 [8] did it give?
A: 1.15 µM (active)

Q: What about the AC50 [7] of the same molecule?
A: 0.404 µM (active)

Q: What about the AC50 [1] of the same molecule?
A: 1.05 µM (active)

Q: What about the outcome [3] of the same molecule?
A: inactive

Q: What does the source list for COCCOCCC[Si](C)(O[Si](C)(C)C)O[Si](C)(C)C?
A: outcome [2]: inactive; outcome [3]: inactive

Q: For CC(C)Nc1ccc(NC(C)C)c2c1C(=O)c1ccccc1C2=O, which outcome [3] is on record?
A: inactive

Q: CC(=O)CCC(C)C was tested. Which outcome [3] did it give?
A: inactive

Q: What about the outcome [5] of the same molecule?
A: inactive

Q: Which outcome (PGR (gene 5241)) does the source give for c1ccc(C[P+](c2ccccc2)(c2ccccc2)c2ccccc2)cc1 here?
A: inactive

Q: What about the AC50 [9] of the same molecule?
A: 4.57 µM (active)

Q: What about the AC50 [4] of the same molecule?
A: 15.1 µM (active)

Q: And the AC50 [5]?
A: 16.7 µM (active)

Q: For CCCCCCCCCc1ccc(OCCO)cc1, which outcome [2] is on record?
A: inactive

Q: And the outcome [3]?
A: inactive

Q: What does the source list for CCCCCCCC/C=C\CCCCCCCC(=O)N(C)CC(=O)O?
A: AC50 [7]: 4.85 µM (active); outcome [2]: inactive

Q: CCN(CC)c1ccc2c(c1)Oc1cc(N(CC)CC)ccc1C21OC(=O)c2ccccc21 was tested. Which outcome [4] did it give?
A: inactive

Q: Which outcome (PGR (gene 5241)) does the source give for CCN(CC)c1ccc(N=Nc2ccccc2)cc1 here?
A: inactive

Q: What about the outcome [4] of the same molecule?
A: inactive

Q: And the outcome [5]?
A: inactive

Q: Oc1ccc(C2(c3ccc(O)c(C4CCCCC4)c3)CCCCC2)cc1C1CCCCC1 was tested. Which outcome (PGR (gene 5241)) did it give?
A: inactive

Q: With CCCCCCCC/C=C\CCCCCCCC(=O)OCC(O)CO (stereo not drawn) as the molecule, how does the AC50 [2] read?
A: 8.56 µM (active)

Q: What about the AC50 [1] of the same molecule?
A: 34.8 µM (active)

Q: What about the outcome [3] of the same molecule?
A: inactive

Q: For Cc1cc(C)c(O)c(C(C)(C)C)c1, which AC50 [9] is on record?
A: 16.5 µM (active)

Q: How did the AC50 [7] turn out when O=C1c2c(O)ccc(Nc3ccc(CCO)cc3)c2C(=O)c2c([N+](=O)[O-])ccc(O)c21 was run?
A: 23.5 µM (active)

Q: How did the outcome [5] turn out when CCn1c2ccccc2c2ccccc21 was run?
A: inactive

Q: How did the AC50 [5] turn out when O=C(c1ccccc1)c1ccc(Cl)cc1 was run?
A: 20.2 µM (active)

Q: With Cc1cc(O)c(C(C)(C)C)cc1C(C)(C)C as the molecule, how does the AC50 [5] read?
A: 23.7 µM (active)

Q: Which results are given for O=C1C=CC(=O)N1c1ccc(Cc2ccc(N3C(=O)C=CC3=O)cc2)cc1?
A: AC50 [4]: 11.3 µM (active); outcome [5]: inactive

Q: CSc1ccc(O)cc1C was tested. Which outcome (PGR (gene 5241)) did it give?
A: inactive

Q: What about the AC50 [4] of the same molecule?
A: 19.4 µM (active)

Q: What about the AC50 [5] of the same molecule?
A: 33.9 µM (active)
